Test results taken from the supplement of paper PMC9262897, “Low-cost anti-mycobacterial drug discovery using engineered E. coli” (Nature Communications, 2022).
Where a name gives a salt, the structure may show the parent alone. ± gives the standard deviation of the averaged measurements.

Columns and labels:
Assay in all cases: growth (OD600 after 10 h); higher = more growth (less inhibition)
[1] = system: E. coli TESEC Alr+ wild-type control; settings: compound 0.1 mM; raw OD600 reference: median of DMSO wells 0.241, cell-free background 0.041
Procedure: (§1)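 TESEC Mtb Alr E. coli, or the Alr+ wild-type control, in 384-well plates with Prestwick library compounds at 0.1 mM and 1% DMSO, across arabinose induction levels of 1E3 to 1E7 nM. Growth is read as OD600 after 10 h at 37 °C in triplicate biological replicates.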

[2] = system: E. coli TESEC Mtb Alr; settings: compound 0.1 mM
Procedure: as §1

[3] = system: E. coli TESEC Mtb Asd; settings: compound 0.1 mM
Procedure: (§2)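 TESEC E. coli strains in which the native enzyme is deleted and replaced by arabinose-inducible Mtb Asd, DapB, CysH or TrpD, each grown in its selective medium. Strains were screened against the Prestwick library at 0.1 mM and 1% DMSO in 384-well format at low and high arabinose induction. Growth is read as OD600 after 10 h in triplicate.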

[4] = system: E. coli TESEC Mtb DapB; settings: compound 0.1 mM
Procedure: as §2

[5] = system: E. coli TESEC Alr+ wild-type control; settings: compound 0.1 mM; raw OD600 reference: median of DMSO wells 0.49, cell-free background 0.052
Procedure: (§3)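 TESEC Mtb Alr E. coli (ΔaraC ΔtolC ΔentC Δalr ΔdadX, arabinose-inducible Mtb Alr) or the Alr+ wild-type control strain, grown in defined M9-fructose medium without D-alanine in 96-well plates with Prestwick library compounds at 0.1 mM and 1% DMSO. Low Alr induction is 0.1 µM arabinose and high induction is 10 mM arabinose.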

[6] = system: E. coli TESEC Mtb Alr; settings: compound 0.1 mM; remark: listed apart in the source
Procedure: as §3

[7] = arabinose 1000 nM, raw OD600 reference: median of DMSO wells 0.294, cell-free background 0.041
[8] = arabinose 10000 nM, raw OD600 reference: median of DMSO wells 0.264, cell-free background 0.041
[9] = arabinose 100000 nM, raw OD600 reference: median of DMSO wells 0.201, cell-free background 0.041
[10] = arabinose 1000000 nM, raw OD600 reference: median of DMSO wells 0.193, cell-free background 0.041
[11] = arabinose 10000000 nM, raw OD600 reference: median of DMSO wells 0.146, cell-free background 0.041
[12] = arabinose induction (level): High, raw OD600 reference: median of DMSO wells 0.331, cell-free background 0.041
[13] = arabinose induction (level): Low, raw OD600 reference: median of DMSO wells 0.417, cell-free background 0.041
[14] = arabinose induction (level): High, raw OD600 reference: median of DMSO wells […], cell-free background 0.041
[15] = arabinose induction (level): Low, raw OD600 reference: median of DMSO wells 0.227, cell-free background 0.041
[16] = arabinose 100 nM, raw OD600 reference: median of DMSO wells 0.413, cell-free background 0.052
[17] = arabinose 10000000 nM, raw OD600 reference: median of DMSO wells […], cell-free background 0.052

Compound | growth [1] | growth [2, 7] | growth [2, 8] | growth [2, 9] | growth [2, 10] | growth [2, 11] | growth [3, 12] | growth [3, 13] | growth [4, 14] | growth [4, 15] | growth [5] | growth [6, 16] | growth [6, 17]
C#Cc1cccc(Nc2ncnc3cc(OCCOC)c(OCCOC)cc23)c1 [Erlotinib] | 0.193 ± 0.0065 | 0.256 ± 0.01 | 0.236 ± 0.0081 | 0.202 ± 0.0068 | 0.146 ± 0.0076 | 0.185 ± 0.01 | 0.349 ± 0.093 | 0.303 ± 0.066 | 0.161 ± 0.0058 | 0.201 ± 0.0093 | 0.436 ± 0.03 | 0.411 ± 0.005 | 0.35 ± 0.012
COc1cccc2c1C(=O)c1c(O)c3c(c(O)c1C2=O)C[C@@](O)(C(C)=O)C[C@@H]3O[C@H]1C[C@H](N)[C@H](O)[C@H](C)O1 [Daunorubicin hydrochloride] | 0.0457 ± 0.0022 | 0.0442 ± 0.0008 | 0.04263 ± 5.8e-05 | 0.0446 ± 0.001 | 0.04253 ± 0.00038 | 0.0433 ± 0.0001 | 0.058 ± 0.0071 | 0.0577 ± 0.0054 | 0.0527 ± 0.0011 | 0.0519 ± 0.00092 | 0.053 ± 0.00055 | 0.0571 ± 0.0011 | 0.0536 ± 0.00026
CN(C)CCOC(c1ccc(Cl)cc1)c1ccccn1 (stereo not drawn) [Carbinoxamine maleate salt] | 0.2081 ± 0.00038 | 0.297 ± 0.017 | 0.265 ± 0.006 | 0.196 ± 0.034 | 0.187 ± 0.018 | 0.13 ± 0.011 | 0.259 ± 0.023 | 0.44 ± 0.01 | 0.193 ± 0.01 | 0.23 ± 0.016 | 0.438 ± 0.022 | 0.393 ± 0.015 | 0.332 ± 0.021
C[C@]12C=CC(=O)C=C1CC[C@H]1[C@@H]3C[C@@H](O)[C@](O)(C(=O)CO)[C@@]3(C)C[C@H](O)[C@@]12F [Triamcinolone] | 0.222 ± 0.0077 | 0.256 ± 0.033 | 0.266 ± 0.0064 | 0.157 ± 0.014 | 0.142 ± 0.0088 | 0.127 ± 0.0023 | 0.222 ± 0.011 | 0.452 ± 0.014 | 0.191 ± 0.014 | 0.229 ± 0.022 | 0.451 ± 0.037 | 0.4315 ± 0.0037 | 0.306 ± 0.03
CC(=O)c1ccc2c(c1)N(CCCN(C)C)c1ccccc1S2 [Acetopromazine maleate salt] | 0.183 ± 0.0048 | 0.228 ± 0.0028 | 0.263 ± 0.016 | 0.208 ± 0.023 | 0.123 ± 0.0016 | 0.152 ± 0.0028 | 0.214 ± 0.025 | 0.301 ± 0.033 | 0.188 ± 0.012 | 0.217 ± 0.021 | 0.47 ± 0.012 | 0.399 ± 0.011 | 0.322 ± 0.015
Cc1cc(C2CCCCC2)n(O)c(=O)c1 [Ciclopirox ethanolamine] | 0.04347 ± 0.00021 | 0.04303 ± 5.8e-05 | 0.03957 ± 0.00035 | 0.0447 ± 0.00064 | 0.03987 ± 0.00012 | 0.0504 ± 0.00059 | 0.0544 ± 0.0014 | 0.0525 ± 0.0041 | 0.0626 ± 0.011 | 0.05427 ± 0.00029 | 0.0666 ± 0.0021 | 0.0481 ± 0.00095 | 0.0634 ± 0.0046
CCn1cc(C(=O)O)c(=O)c2cc(F)c(N3CCNC(C)C3)c(F)c21 (stereo not drawn) [Lomefloxacin hydrochloride] | 0.04153 ± 0.0004 | 0.0411 ± 0.00064 | 0.03993 ± 0.00021 | 0.0417 ± 0.00042 | 0.03983 ± 0.00025 | 0.04157 ± 0.00015 | 0.04757 ± 0.00021 | 0.0494 ± 0.0013 | 0.0491 ± 0.0012 | 0.0483 ± 0.0006 | 0.0513 ± 0.0014 | 0.0534 ± 0.0016 | 0.0512 ± 0.0011
CSc1nc2cc(Cl)c(Oc3cccc(Cl)c3Cl)cc2[nH]1 [Triclabendazole] | 0.0427 ± 0.0024 | 0.0531 ± 0.0014 | 0.0802 ± 0.002 | 0.0447 ± 0.0021 | 0.0733 ± 0.012 | 0.04873 ± 5.8e-05 | 0.0558 ± 0.0083 | 0.0583 ± 0.0045 | 0.0562 ± 0.0033 | 0.0542 ± 0.0043 | 0.0897 ± 0.0096 | 0.0864 ± 0.011 | 0.137 ± 0.014
C[C@]1(Cn2ccnn2)[C@H](C(=O)O)N2C(=O)C[C@H]2S1(=O)=O [Tazobactam] | 0.249 ± 0.011 | 0.0404 ± 0.0022 | 0.0384 ± 0.0001 | 0.045 ± 0.0019 | 0.18 ± 0.015 | 0.074 ± 0.0014 | 0.405 ± 0.031 | 0.424 ± 0.022 | 0.195 ± 0.004 | 0.19 ± 0.017 | 0.0454 ± 0.00051 | 0.245 ± 0.17 | 0.0826 ± 0.0045
COc1cc2nc(N3CCN(C(=O)c4ccco4)CC3)nc(N)c2cc1OC [Prazosin hydrochloride] | 0.242 ± 0.0066 | 0.319 ± 0.019 | 0.239 ± 0.0065 | 0.185 ± 0.008 | 0.147 ± 0.015 | 0.226 ± 0.0067 | 0.263 ± 0.09 | 0.348 ± 0.091 | 0.247 ± 0.023 | 0.285 ± 0.029 | 0.498 ± 0.007 | 0.399 ± 0.013 | 0.3092 ± 0.0026
C[C@]12C[C@H](O)[C@H]3[C@@H](CCC4=CC(=O)CC[C@@]43C)[C@@H]1CC[C@@H]2C(=O)CO [Corticosterone] | 0.143 ± 0.0016 | 0.195 ± 0.006 | 0.252 ± 0.011 | 0.143 ± 0.015 | 0.16 ± 0.0065 | 0.134 ± 0.0044 | 0.235 ± 0.059 | 0.268 ± 0.055 | 0.179 ± 0.017 | 0.206 ± 0.032 | 0.418 ± 0.033 | 0.402 ± 0.017 | 0.246 ± 0.0064
OCCN(CCO)c1nc(N2CCCCC2)c2nc(N(CCO)CCO)nc(N3CCCCC3)c2n1 [Dipyridamole] | 0.0642 ± 0.0085 | 0.0575 ± 0.0086 | 0.0482 ± 0.0011 | 0.0725 ± 0.015 | 0.05417 ± 0.00046 | 0.135 ± 0.016 | 0.079 ± 0.002 | 0.0913 ± 0.034 | 0.195 ± 0.035 | 0.205 ± 0.033 | 0.0816 ± 0.027 | 0.068 ± 0.006 | 0.0709 ± 0.0012
CCN(CC)CCOc1ccc(C(=C(Cl)c2ccccc2)c2ccccc2)cc1 [Clomiphene citrate (Z,E)] | 0.0417 ± 0.00081 | 0.04167 ± 0.00032 | 0.04553 ± 0.00029 | 0.0433 ± 0.0019 | 0.0493 ± 0.00052 | 0.0428 ± 0.00085 | 0.0496 ± 0.0019 | 0.0482 ± 0.00099 | 0.04853 ± 0.00015 | 0.0475 ± 0.00049 | 0.0537 ± 0.00085 | 0.0696 ± 0.034 | 0.0856 ± 0.015
CC(=O)O[C@@]12CO[C@@H]1C[C@H](O)[C@@]1(C)C(=O)[C@H](O)C3=C(C)[C@@H](OC(=O)[C@H](O)[C@@H](NC(=O)OC(C)(C)C)c4ccccc4)C[C@@](O)([C@@H](OC(=O)c4ccccc4)[C@H]21)C3(C)C [Docetaxel] | 0.266 ± 0.005 | 0.34 ± 0.0038 | 0.299 ± 0.014 | 0.311 ± 0.094 | 0.134 ± 0.011 | 0.206 ± 0.02 | 0.248 ± 0.011 | 0.373 ± 0.071 | 0.204 ± 0.016 | 0.229 ± 0.047 | 0.614 ± 0.12 | 0.4282 ± 0.0041 | 0.297 ± 0.0093
C=C1/C(=C\C=C2/CCC[C@]3(C)[C@@H]([C@H](C)CCCC(C)C)CC[C@@H]23)C[C@@H](O)C[C@@H]1O [Alfacalcidol] | 0.0884 ± 0.006 | 0.0977 ± 0.004 | 0.051 ± 0.0012 | 0.143 ± 0.018 | 0.065 ± 0.0018 | 0.121 ± 0.002 | 0.219 ± 0.033 | 0.301 ± 0.066 | 0.234 ± 0.012 | 0.226 ± 0.018 | 0.146 ± 0.0019 | 0.4206 ± 0.0018 | 0.149 ± 0.023
COC1=CC(=O)C[C@@H](C)[C@]12Oc1c(Cl)c(OC)cc(OC)c1C2=O [Griseofulvin] | 0.223 ± 0.0068 | 0.2842 ± 0.002 | 0.2487 ± 0.002 | 0.208 ± 0.021 | 0.0853 ± 0.0022 | 0.135 ± 0.006 | 0.241 ± 0.051 | 0.385 ± 0.11 | 0.174 ± 0.0029 | 0.233 ± 0.022 | 0.514 ± 0.041 | 0.416 ± 0.013 | 0.21 ± 0.032
